The values below come from the supplement of paper PMC10941209.

A number with no mark means an inactive call.

This assay has as its system Toxoplasma gondii RH 2F1 tachyzoites (intracellular in HFF). Nature of the assay: parasite survival relative to DMSO control; higher = less antiparasitic activity, active = 20 or less. Conditions: 1 µM; 72 h. Here is the method: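 Primary single-dose screen of the MMV Pandemic Response Box at 1 uM against T. gondii RH-2F1 (beta-galactosidase) tachyzoites in HFF cells, 72 h at 37 C. Parasite growth read by CPRG absorbance at 570 nm and normalised to DMSO-treated infected controls (% survival); pyrimethamine was the reference drug. The paper calls at least 80% inhibition a hit.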
Turning to `Clc1ccc(COC(Cn2ccnc2)c2ccc(Cl)cc2Cl)c(Cl)c1` (stereo not given), the parasite survival was 21.8%.

For `Cc1cc(CCOc2c(C)cc(-c3nnn(C)n3)cc2C)on1`, the parasite survival was 65.1%.

For the compound `N=C(N)c1ccc(COc2ccc(Cl)cc2)cc1`, the parasite survival was 54.6%.

`CC[C@H]1OC(=O)[C@H](C)[C@@H](O[C@H]2C[C@@](C)(OC)[C@@H](O)[C@H](C)O2)[C@H](C)[C@@H](O[C@@H]2O[C@H](C)C[C@H](N(C)C)[C@H]2O)[C@](C)(O)C[C@@H](C)C(=O)[C@H](C)[C@@H](O)[C@]1(C)O`: the parasite survival is 13.9% (active).

With `O=C1NC(=S)N/C1=C\c1cc(Br)cc(Br)c1O`, the parasite survival was 71.6%.

`CN(C)CCNC(=O)c1cccc2cccnc12`: the parasite survival was 62%.

For the compound `CCCc1ccc(-c2cc3cn([C@H]4C[C@H](O)[C@@H](CO)O4)c(=O)nc3o2)cc1`, the parasite survival was 61.6%.

Regarding `O=C(CSc1nnc(Br)n1-c1ccc(C2CC2)c2ccccc12)Nc1ccc(C(=O)O)cc1Cl`, the parasite survival was 61%.

With `O=C(NCc1ccc(F)cc1)c1c(O)c2ncccc2[nH]c1=O`, the parasite survival was 75.5%.

For `CCCCCc1ccc(C(=O)NCCn2cc(CCCCCc3c[nH]c(N)n3)nn2)cc1`, the parasite survival was 67.5%.

`Nc1cnn(C2OC(CO)C(O)C2O)c(=O)n1` (stereo not given): the parasite survival is 76.2%.

Regarding `CCCCSc1nc(N)c2[nH]c(=O)c(=O)n(Cc3ccccc3)c2n1`, the parasite survival was 26.1%.

Take `CC(C)(C)NC(=O)[C@@H]1C[C@@H]2CCCC[C@@H]2CN1C[C@@H](O)[C@H](Cc1ccccc1)NC(=O)[C@H](CC(N)=O)NC(=O)c1ccc2ccccc2n1`: the parasite survival was 39%.

As for `O=c1[nH]cnc2c1ncn2[C@H]1CC[C@@H](CO)O1`, the parasite survival is 79.3%.

With `CC(C)Nc1ncnc2c1cnn2-c1ccc(Cl)cc1`, the parasite survival is 58.2%.

On to `O=C(Nc1ncc(Cc2cccc3ccccc23)s1)C1CCCCC1`, for which the parasite survival is 25.3%.

On to `O=C(NC12CC3CC(CC(C3)C1)C2)c1cc2ccccc2[nH]1`, for which the parasite survival is 14.7% (active).

For the compound `COC1CC2CCC(C)C(O)(O2)C(=O)C(=O)N2CCCCC2C(=O)OC(C(C)CC2CCC(OCCO)C(OC)C2)CC(=O)C(C)/C=C(\C)C(O)C(OC)C(=O)C(C)CC(C)/C=C/C=C/C=C/1C` (stereo not given), the parasite survival was 56.8%.

Consider `C[C@@H](NC(=O)c1cccc(-c2cnc(-c3cc4ccccc4cn3)[nH]2)c1)c1ccc(F)cc1`, for which the parasite survival is 11.6% (active).

Turning to `Cc1nc2ccc(Cl)cc2c(-c2ccccc2)c1CC(=O)O`, the parasite survival was 79.3%.

Regarding `COC(=O)Nc1nc2cc([S+]([O-])c3ccccc3)ccc2[nH]1` (stereo not given), the parasite survival is 59.2%.

On to `O=C1c2cccc3cccc(c23)C(=O)N1CC1CO1` (stereo not given), for which the parasite survival is 51.9%.

On to `C=C[C@]1(C)C[C@@H](OC(=O)CS[C@@H]2C[C@H]3CC[C@@H](C2)N3C)[C@]2(C)[C@H](C)CC[C@]3(CCC(=O)[C@H]32)[C@@H](C)[C@@H]1O`, for which the parasite survival was 18.1% (active).

Regarding `C[C@H](c1cccc2ccccc12)N(C)Cc1ccccc1`, the parasite survival is 44.4%.

Regarding `Nc1nc(-c2ccccc2)nc2c1ncn2[C@@H]1O[C@H](COS(=O)(=O)NC(=O)c2ccccc2O)[C@@H](O)[C@H]1O`, the parasite survival was 60.7%.

For `O=C(Nc1ccc(N2CCN(C(=O)c3ccccc3)CC2)cc1)c1ccc2c(c1)OCO2`, the parasite survival was 46.9%.

For the compound `Cc1onc(-c2ccccc2)c1-c1ccc(S(N)(=O)=O)cc1`, the parasite survival was 74%.

Consider `N[C@H](CCC(=O)N[C@@H](Cc1c[nH]c2ccccc12)C(=O)O)C(=O)O`, for which the parasite survival was 84.2%.

Turning to `Cc1onc(-c2ccccc2Cl)c1C(=O)N[C@@H]1C(=O)N2[C@@H]1SC(C)(C)[C@@H]2C(=O)O`, the parasite survival was 50.5%.

Consider `O=C(NO)C1(CS(=O)(=O)c2ccc(Oc3ccc(Cl)cc3)cc2)CCOCC1`, for which the parasite survival was 66%.

With `COc1ccc(C(C)(C)C)cc1NC(=O)C(=O)c1ccc(OCCN2CCOCC2)c2ccccc12`, the parasite survival is 45.8%.

Take `CC(=O)Nc1cc(NS(=O)(=O)c2ccc(Cl)cc2)cc2c(Cl)[nH]nc12`: the parasite survival was 52%.

In the case of `CCc1cc(O)c(Oc2ccc(C(N)=O)cc2F)cc1F`, the parasite survival was 71.5%.

With `FC(F)(F)Oc1ccc(Nc2ccc3cccc(Cl)c3n2)cc1`, the parasite survival is 41.4%.

Regarding `C[C@H]1CC[C@@]2(O)C(C)(C)[C@@H]3CC[C@@]2(C)[C@H]1C3`, the parasite survival is 55.5%.

With `CC1(C)C[C@H]1C(=O)N/C(=C\CCCCSC[C@@H](N)C(=O)O)C(=O)O`, the parasite survival is 94.5%.

`COc1cc(Cc2cnc(N)nc2N)c2c(c1OC)OC(C1CC1)C=C2` (stereo not given): the parasite survival was 10.4% (active).

As to `CCOC(=O)Nc1cc(NC(C)CC(C)CN(CC)CC)c2nc(-c3ccccc3)c(-c3ccccc3)nc2n1` (stereo not given), the parasite survival was 7.01% (active).

Consider `CC(C)(C)c1ccc(C(Cn2cccc(C(F)(F)F)c2=O)NC2Cc3ccccc3C2)cc1` (stereo not given), for which the parasite survival was 51.5%.

As to `O=c1nc(N2CCN(CC3CCCCC3)CC2)sc2c([N+](=O)[O-])cc(C(F)(F)F)cc12`, the parasite survival is 43.6%.
